BoNT A protease: blocks Botulinum neurotoxin A light chain protease; 360,000 compounds, 0.17% hits; inhibition, % at 10 µM; AID 588499; multiplex microsphere protease substrate cleavage, flow cytometry; also: plate controls were buffer without enzyme for full effect and enzyme alone for no effect
Anthrax LF inh2: blocks Bacillus anthracis lethal factor protease; P15917; multiplex microsphere protease cleavage assay, LF; inhibition, % at 10 µM; 360,000 compounds, 0.12% hits; also: plate controls were buffer without enzyme for full effect and enzyme alone for no effect
Target sequence (P15917 whole entry, looked up): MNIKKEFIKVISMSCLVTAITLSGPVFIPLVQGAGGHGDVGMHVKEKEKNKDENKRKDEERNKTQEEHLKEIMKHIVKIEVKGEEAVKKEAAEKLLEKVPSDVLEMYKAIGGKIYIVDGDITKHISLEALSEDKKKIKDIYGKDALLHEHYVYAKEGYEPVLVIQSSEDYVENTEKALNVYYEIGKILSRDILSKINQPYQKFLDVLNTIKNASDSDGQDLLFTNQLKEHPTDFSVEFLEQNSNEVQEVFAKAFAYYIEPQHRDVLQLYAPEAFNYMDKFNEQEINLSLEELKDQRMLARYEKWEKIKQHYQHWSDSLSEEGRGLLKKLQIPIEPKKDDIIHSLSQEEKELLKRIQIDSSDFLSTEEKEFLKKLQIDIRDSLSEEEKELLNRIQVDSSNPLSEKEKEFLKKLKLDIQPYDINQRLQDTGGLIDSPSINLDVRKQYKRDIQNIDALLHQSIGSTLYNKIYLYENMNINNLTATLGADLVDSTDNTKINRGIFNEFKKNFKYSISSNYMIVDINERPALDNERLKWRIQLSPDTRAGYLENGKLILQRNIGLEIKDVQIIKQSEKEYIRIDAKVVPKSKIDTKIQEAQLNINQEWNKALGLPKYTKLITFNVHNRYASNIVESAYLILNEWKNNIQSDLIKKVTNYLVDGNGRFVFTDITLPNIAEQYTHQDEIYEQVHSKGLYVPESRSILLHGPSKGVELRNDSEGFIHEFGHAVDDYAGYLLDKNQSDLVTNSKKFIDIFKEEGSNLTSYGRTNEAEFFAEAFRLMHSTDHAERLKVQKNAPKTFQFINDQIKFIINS
BoNT-F LC inh: BoNT F light chain protease inhibition | Multiplex microsphere protease cleavage assay, flow cytometry | inhibition, % at 10 µM | 360,000 compounds, 0.22% hits; in the data active = inhibition above about 35%, passing the limit was not always enough; inconclusive = no clear call, values can overlap the other calls; also: plate controls were buffer without enzyme for full effect and enzyme alone for no effect
Bead autofluor: counter-screen for toxin protease inhibitors: compound fluorescence | 360,000 compounds, 3.1% hits | fluorescence intensity (no concentration beside the values) | compound autofluorescence counterscreen, microsphere flow cytometry; hits give high values; in the data active = fluorescence intensity above about 16000; inconclusive = no clear call, values can overlap the other calls
SARS 3CLpro inh: SARS-CoV 3CLpro protease inhibition; recombinant SARS-CoV 3CLpro, quenched FRET peptide cleavage; inhibition, % at 6 µM; 290,000 compounds, 0.14% hits; AID 1706; in the data active = inhibition above about 12%
BoNTA LC inh 1: BoNT/A light chain protease inhibition; 720 compounds, 3% hits; shares compounds with BoNT-F LC inh; AID 602139; multiplex microsphere protease assay, flow cytometry; inhibition, % at 10 µM; in the data active = inhibition above about 32%
BoNTF LC inh 1: BoNT/F light chain protease inhibition | multiplex microsphere protease cleavage assay, flow cytometry | inhibition, % at 10 µM | 720 tested, under 10 active | shares compounds with BoNT-F LC inh; call rule not given here
LF protease CP1: inhibitors of Bacillus anthracis lethal factor protease; shares compounds with BoNT-F LC inh; multiplex microsphere protease cleavage assay, LF; inhibition, % at 10 µM; 720 tested, under 10 active; AID 602142; call rule not given here
* = called active by the depositor; ? = inconclusive; . = no result given; + = active, no number. The list is not random: actives were taken first. Their share in the collection is about 3.5%. Rule as the data show it, unless noted: active = inhibition above about 30%; inconclusive = no clear call, values can overlap the other calls; inactive = below that.

SMILES | BoNT A protease | Anthrax LF inh2 | BoNT-F LC inh | Bead autofluor | SARS 3CLpro inh | BoNTA LC inh 1 | BoNTF LC inh 1 | LF protease CP1
Cc1ccc(NC(=O)COC(=O)c2cccnc2)cc1 | 1.1 | 2.3 | -8.2 | 5022 | 0.9 | . | . | .
COc1ccccc1-c1nc(SCC(=O)N2CCOCC2)n[nH]1 | -1.0 | 9.8 | 12.5 | 3603 | 0.6 | . | . | .
CS(=O)(=O)Nc1ccccc1C(=O)Nc1cccc(Cl)c1 | ? | 7.5 | 52.6* | 5367 | -2.7 | 0.2 | -1.3 | 2.8
O=C(CN(CC1CCCO1)C(=O)CNS(=O)(=O)c1ccc(Cl)cc1)NCc1ccc(F)cc1 (centres undefined) | -1.9 | -0.7 | -3.9 | 6323 | 3.1 | . | . | .
COc1cccc(N2CCN(c3ncccn3)CC2)c1 | 0.1 | 4.5 | -14.7 | 9764 | 0.1 | . | . | .
Cc1nc2nc(Cc3ccccc3)[nH]n2c(=O)c1Cl | 1.2 | 3.1 | 31.6 | 4787 | -2.8 | 0.7 | -5.2 | 0.9
Brc1cccc(OCCCCN2CCCCC2)c1 | 3.5 | -1.7 | 35.2* | 2936 | -1.7 | 0.2 | 5.2 | 2.9
Cc1nnc(SCC(=O)Nc2sccc2C(N)=O)n1Cc1ccccc1 | ? | 6.0 | 35.8* | 5801 | 0.4 | -1.1 | -5.9 | -0.8
O=c1c2oc3ccccc3c2ncn1Cc1ccccc1Cl | -0.1 | -7.3 | -1.3 | 10056 | 4.4 | . | . | .
O=C(CCC(=O)N1CCc2ccccc2C1)N1CCN(S(=O)(=O)c2ccccc2)CC1 | -0.2 | -7.7 | -7.4 | 10843 | 0.5 | . | . | .
CC(OC(=O)Cc1ccsc1)C(=O)Nc1ccc(Cl)cn1 (centres undefined) | -0.2 | 3.4 | -0.7 | ? | . | . | . | .
Cc1c(NC(=O)c2cccc(NC(=O)Cc3ccc(F)cc3)c2)c(=O)n(-c2ccccc2)n1C | -2.2 | 43.7* | 2.2 | ? | . | -2.2 | -10.3 | -2.9
CCCCNC(=O)CCNS(=O)(=O)c1ccc(Br)cc1 | 0.1 | -3.3 | -10.0 | 9229 | 1.4 | . | . | .
COCCn1c(SCC(=O)NC(=O)NCc2ccccc2)nc2ccccc21 | -0.3 | -3.0 | 0.4 | 2915 | -4.4 | . | . | .
O=C(O)c1cc(-c2ccccc2)c(N2CCOCC2)s1 | 84.4* | 69.2* | 21.1 | 2262 | -2.2 | 0.4 | 0.2 | 2.3
Nc1nc(SCC(=O)Nc2cc(-c3ccccc3)nn2-c2ccccc2)n[nH]1 | ? | 6.9 | 40.1* | 5643 | 1.8 | 1.3 | -2.9 | -2.9
COc1ccccc1N1C(=O)CC(N2CCN(c3ccc(F)cc3)CC2)C1=O (centres undefined) | -2.0 | 19.1 | 40.5* | 3063 | -0.3 | 0.5 | -3.8 | 2.1
COc1ccc(NC(=O)c2ccccc2Oc2ccccc2)c(OC)c1 | 0.7 | -4.8 | -3.3 | 2964 | 3.5 | . | . | .
O=C(Nc1ccccc1C(=O)Nc1nncs1)c1ccccc1 | -0.8 | 7.2 | 39.6* | 3230 | 5.7 | 0.1 | -4.9 | 1.7
Cn1c(=O)[nH]c(=O)c2c1nc1n2CC(O)CN1c1ccccc1 (centres undefined) | 2.8 | -13.5 | 36.4* | 3482 | 1.0 | -0.4 | -0.7 | -2.3
O=C(Cc1ccc(Cl)cc1)NC1CCCCCC1 | -3.0 | 12.1 | 39.8* | 3892 | 0.9 | 0.5 | -4.5 | -2.7
COc1ccc(-c2nnc(SCC(=O)Nc3ccc(C(=O)O)cc3)n2-c2ccc(Cl)cc2)cc1 | 0.3 | 28.4 | 10.0 | 3869 | 10.3 | 0.5 | 0.1 | -2.3
CCOC(=O)c1c(C)n(Cc2ccco2)c2ccc(OC)cc12 | -0.9 | -4.8 | 2.7 | 4190 | -6.0 | . | . | .
COc1ccc(CN(C)C(=S)Nc2ccc(Cl)cc2)cc1 | 0.0 | -5.9 | -3.9 | 3195 | -2.0 | . | . | .
O=C(COc1ccc([N+](=O)[O-])cc1)Nc1ccc(NC(=O)c2ccccc2)cc1 | -2.0 | -2.5 | 2.5 | 5963 | -2.5 | . | . | .
SMILES | BoNT A protease | Anthrax LF inh2 | BoNT-F LC inh | Bead autofluor | SARS 3CLpro inh | BoNTA LC inh 1 | BoNTF LC inh 1 | LF protease CP1
COC(=O)c1ccc(C2c3c(n[nH]c3C)C(=O)N2c2ccc(C)cc2)cc1 (centres undefined) | 1.3 | 0.9 | 2.1 | 5265 | -3.2 | . | . | .
CCc1ccc(Nc2nc3ccccc3c(=O)s2)cc1 | 8.4 | 32.8* | 75.7* | 5006 | 10.4 | 0.2 | -2.7 | -1.2
CC(=O)O[C@H]1[C@H](C)OC=C[C@@H]1OC(C)=O | -0.1 | 1.7 | 2.9 | 3985 | -7.2 | . | . | .
COCCN(C(=O)c1ccccc1)c1nnc(-c2cccnc2)s1 | 1.6 | 5.3 | 35.5* | 4193 | 0.3 | 0.8 | -2.2 | 0.8
O=C(CCC(=O)N1CCN(c2ccc(F)cc2)CC1)N1CCN(c2ccc(F)cc2)CC1 | 0.7 | 11.8 | 41.0* | 3564 | -3.5 | -2.3 | -11.4 | 2.4
CNC(=O)CN1C(=O)NC(Cc2c[nH]c3ccccc23)C1=O (centres undefined) | -1.0 | -2.9 | 0.1 | 5105 | 1.3 | . | . | .
COc1ccc(CNC(=O)COC(=O)CC2CC3CCC2C3)cc1OC (centres undefined) | -0.4 | 0.0 | -5.4 | 2524 | 0.2 | . | . | .
Oc1ccccc1C(=S)N1CCCCC1 | 0.1 | -6.1 | -9.4 | 2874 | 4.9 | . | . | .
O=C(O)c1ccc(CNC(=O)C23CC4CC(CC(C4)C2)C3)cc1 | 10.2 | 9.2 | 98.2* | 3426 | -5.4 | -2.5 | -0.5 | -6.4
Cc1nn(CC(=O)NCCc2cccs2)c(=O)c2cc3ccccc3n12 | 38.3* | 33.7* | 2.8 | 5756 | -1.8 | -2.3 | -2.4 | -6.7
Cc1cccc(CCNS(=O)(=O)c2ccc(S(=O)(=O)N3CCC(C)CC3)cc2)c1 | 4.4 | 3.1 | 32.4 | 8054 | 2.7 | 0.3 | -1.1 | -1.0
O=C(Nc1ccc(N2CCOCC2)cc1)c1ccc(Cl)cc1N1CCCC1=O | -0.8 | -4.1 | -5.1 | 3958 | . | . | . | .
Cc1cc(C)c2c(c1)NC(c1cc3c(cc1Br)OCO3)C1CC=CC21 (centres undefined) | 3.8 | -10.2 | + | 1899 | 9.1 | -1.2 | 1.5 | -1.8
COc1cc(NC(=O)c2ccccc2)c(OC)cc1NC(=O)Cc1ccc(C)cc1 | 0.6 | 20.3 | 27.1 | 3294 | 1.4 | . | . | .
COc1cccc(NC(=O)CN2C(=O)CSc3nc(C)cc(C)c32)c1 | -0.5 | 1.8 | -1.3 | 6132 | -0.9 | . | . | .
CCOc1cc2nc3c4ccccc4n(C)c3nc2cc1OCC | 48.5* | 19.6 | 7.9 | 2580 | 0.7 | 7.5 | -0.1 | 3.1
COc1ccc(/C=C2\SC(=S)N(CCC(=O)N3CCCCC3)C2=O)cc1 | 2.6 | 1.5 | -4.1 | 3029 | -1.7 | . | . | .
CCOC(=O)CCCCC(=O)c1[nH]c(=O)[nH]c1CSCCO | 8.0 | 2.8 | 64.5* | 5536 | 4.0 | 0.9 | -3.2 | -5.3
O=C(CCNC(=O)c1ccccc1)NCCc1ccc(Cl)cc1 | 1.4 | 37.6* | -8.7 | 3849 | -0.1 | -1.3 | -7.0 | -1.0
Cc1ccc(C(c2nnnn2C2CCCCC2)N(C)C2CCCCC2)cc1 (centres undefined) | -0.2 | -1.0 | -3.2 | 7015 | -2.1 | . | . | .
Cn1cc(CC(=O)NCCCN2CCCC2)c2ccccc21 | 4.3 | 8.1 | 35.9* | 3978 | 4.6 | 1.2 | -2.3 | 0.2
CC(=O)C1=C(O)C(=O)N(Cc2ccccc2)C1c1ccc(Cl)cc1 (centres undefined) | 0.0 | 8.8 | -24.6 | 3208 | 0.8 | . | . | .
